# Compound activity from PubChem BioAssay.
# HCV inh – HCV inhibition | Huh7.5.1 HCVcc-Cre infection, luciferase reporter, 44 h | Potency, µM (top dose mostly 41.8 µM), without a hit: at the top dose activity change, negative = inhibition, most hits filed as inhibitors | hit rate 3.4% among 340,000; active = well fitted inhibition curve with a large enough effect; inconclusive = small, poorly fitted or top-dose-only effect, or another doubt; inactive = no such curve, though single readings can be large or run the other way; note: potency is the fitted concentration of half-maximal effect; % is set by controls: 0 for no effect and ±100 for the full control effect
#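 After 44 h co-culture of compound, cells and HCVcc-Cre (~0.5 moi), substrate is added for 15 min at room temperature and luciferase measured over 15 sec. Cells were seeded at 1,000/well and pre-cultured 4 h.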
# Marburg entry inh – Marburg virus entry inhibition; Marburg virus pseudotyped entry inhibition, cell reporter; Potency, µM (titrated, usually from 37.8 µM), inactives show at the top dose activity change, negative = inhibition, hits mostly inhibitors; hit rate 1.8% among 300,000; AID 540276; calls by dose curve; tested in HEK293 cells; note: potency is the fitted concentration of half-maximal effect; % is set by controls: 0 for no effect and ±100 for the full control effect
# FMDV antiviral – foot and mouth disease virus antiviral activity; hit rate 1.2% among 410,000; Potency, µM (doses to about 57.9 µM), for the others: top-dose activity change, negative = inhibition, actives largely listed as inhibitors; AID 1159524; FMDV antiviral cell-based qHTS; calls by dose curve; tested in HEK293T cells; note: read-out not given here; potency is the fitted concentration of half-maximal effect; % is set by controls: 0 for no effect and ±100 for the full control effect; nearly all actives have a fitted effect of over 45% in size
# CHX counter – counter-screen for Shiga toxin inhibitors: cycloheximide protein synthesis inhibition; cell reporter, cycloheximide protein synthesis inhibition counterscreen; max response, %; hit rate 12% among 300,000; AID 2314; in the data active = max response mostly above about 13%, no sharp cut-off; inactive = mostly below about 14%; note: read at 38.3 µM for the half of the compounds with a filed dose; 0% is about no effect
# Shiga toxin inh – inhibitors of Shiga toxin in Vero cells. inhibition, % at 38.7 µM. Vero cells, Shiga toxin protein synthesis inhibition reporter. hit rate 9.2% among 290,000; in the data active = inhibition mostly above about 28%, no sharp cut-off; inactive = mostly below about 43%; note: 0% is about no effect
# Lassa entry inh – Lassa virus entry inhibition. Lassa virus pseudotype entry inhibition, cell reporter. Potency, µM (doses to about 37.9 µM), for inactives: at the top dose activity change, negative = inhibition, hits mostly inhibitors. hit rate 1.2% among 300,000; calls by dose curve; tested in HEK293 cells; note: potency is the fitted concentration of half-maximal effect; % is set by controls: 0 for no effect and ±100 for the full control effect; nearly all actives have a fitted effect of over 50% in size
# Active calls of the source: *; ? = inconclusive; · = no result shown; [ ] = another dose, or the depositor's remark. An excerpt weighted towards active compounds, which were near 13% of everything screened.
SMILES,HCV inh,Marburg entry inh,FMDV antiviral,CHX counter,Shiga toxin inh,Lassa entry inh
O=C(Cn1nc(-c2ccccc2)ccc1=O)Nc1ccc(NC(=O)c2ccccn2)cc1,?,·,-8.3%,1.6,17.9,·
O=C(CCS(=O)(=O)c1ccccc1)N1CCN(c2ccccc2F)CC1,5.3%,7.1%,41.4%,35.0*,109.5*,?
O=C(NCCc1c[nH]c2ccccc12)/C(=C/c1ccco1)NC(=O)c1ccco1,9.5%,?,-20.6%,-0.8,-6.2,10.0%
CCOc1ccc(/C=N/NC2=NCCCCC2)cc1,6.0%,17.1%[46.1 µM],2.6%,19.5*,27.0*,0.0%[46.1 µM]
COc1ccc(C(=O)COC(=O)c2nn(C)cc2Cl)cc1,-8.8%,?,46.9%,14.8*,69.3*,?
CSc1nc2ccc3nc(NC(=O)c4ccc(C)cc4)sc3c2s1,-9.4%,·,-1.2%,4.8,9.6,·
O=C(N/N=C/c1c(Cl)cccc1Cl)c1ccccc1F,-17.5%,?,21.5%,25.9*,45.7*,?
COc1ccc(/C=N/Nc2ncccc2[N+](=O)[O-])c(OC)c1,-9.8%,·,0.0%,11.7,50.9*,·
Clc1ccc2nc(N3CCNCC3)nc(-c3ccccc3)c2c1,10µM*,?,-24.6%,-0.9,-17.3,?
c1ccc(-c2ccc(CN3CCSCC3)cc2)cc1,-24.4%,22.0%[46.1 µM],13.0%,24.6*,77.3*,8.5%[46.1 µM]
Cc1nc(-c2ccccc2)nc2[nH]ccc(=O)c12,12.0%,-21.6%,54.9%,33.9*,44.6,4.8%
CC(C)c1ccc(Nc2cc(C(=O)NCCCN(C)Cc3ccccc3)c3ccccc3n2)cc1,·,·,-10.9%,·,·,7.0%[46.1 µM]
CCOC(=O)c1ccc(CSc2nnc(-c3ccncc3)n2N)cc1,-8.3%,-12.3%,0.0%,40.5*,77.1,1.1%
COc1ccc(/C=N/n2c(C)nnc2C)c(OC)c1OC,-7.3%,-9.4%,22.0%,5.9,68.2*,12.7%
COc1ccc(/C=N/Nc2ccc([N+](=O)[O-])cc2)cc1O,-23.9%,9.2%[46.1 µM],10.6%,26.2*,80.1*,?
O=C(COC(=O)c1cccs1)Nc1nc(-c2ccccc2)cs1,34.8%,22.2%,31.4%,1.5,21.5,?
COc1cccc(C(=O)N2CCC(n3nccc3NC(=O)CCOc3ccccc3)CC2)c1,5.1%,·,21.0%,30.3*,28.4,·
COc1cc(N)ccc1Nc1c2ccccc2nc2ccccc12,·,·,-24.6%,·,·,·
COc1cccc(CNC(=O)COC(=O)CCc2cc(OC)c(OC)c(OC)c2)c1,13.7%,-2.4%,-13.1%,·,·,9.0%
N#C/C(=C\N1CCN(Cc2ccc3c(c2)OCO3)CC1)c1nc2ccccc2s1,14.1µM*,-10.5%,-28.5%,11.8,50.1,-5.3%
COc1ccc(NC(=O)Nc2nnc(CC(=O)Nc3ccccc3)s2)cc1,12.5%,·,-14.3%,2.4,1.2,·
COc1cccc(C2NC(=S)NC3=C2CCc2ccccc23)c1 (stereo not given),?,2.6%,-2.4%,7.7,34.9,7.3%
COc1ccc(N=C2SC(CC(=O)Nc3ccccc3OC)C(=O)N2Cc2ccco2)cc1 (stereo not given),?,?,-11.2%,24.5*,39.7*,16.4µM*
CN(C)CCNC(=O)c1onc(CSc2ccncc2)c1C(=O)NCCN(C)C,10.8%,·,-6.7%,·,·,·
CCCCOCCCNC(=O)C1c2ccccc2Oc2ccccc21,-11.5%,-7.8%,-17.7%,1.9,5.6,-28.2%
SMILES,HCV inh,Marburg entry inh,FMDV antiviral,CHX counter,Shiga toxin inh,Lassa entry inh
C[C@H](CO)N1C[C@H](C)[C@@H](CN(C)S(=O)(=O)c2ccc(F)cc2)Oc2ccc(NC(=O)C3CC3)cc2C1=O,3.8%,·,-26.6%,·,·,·
c1cncc(CSc2ccc(-c3cccnc3)nn2)c1,1.6%,17.0%[46.1 µM],0.8%,15.9,67.2*,-17.2%[46.1 µM]
CN(CC(=O)NCc1ccccc1Cl)S(=O)(=O)c1ccc2c(c1)c(=O)n(C)c(=O)n2C,·,18.1%[46.1 µM],7.0%,·,·,0.7%[46.1 µM]
CN(CC(=O)Nc1ccc(F)cc1)C(=O)COC(=O)CSc1ccc(F)cc1,11.7%,0.2%,1.8%,·,·,13.9%
Cc1cnc(NC(=O)CC(C)c2ccccc2)s1 (stereo not given),?,?,3.3%,28.4*,59.6*,3.8%[46.1 µM]
Cn1cc(-c2cc3n(n2)CCC(=O)N3CCCC(=O)Nc2ccc(F)cc2F)c2ccccc21,·,·,-22.6%,·,·,-14.7%[46.1 µM]
COc1ccc2c(c1)CCc1c(C(=O)N3CCCCCC3)noc1-2,·,1.2%,63.9%,46.5*,114.5*,48.2%[14.3 µM]
Cc1cccc(NC(=S)/N=C(\N)Nc2nc(C)c3ccc(C)cc3n2)c1,2µM*,11.2µM*,-24.2%,-1.1,-10.9,?
CC(=O)c1ccc(N2CCN(C(=O)c3ccc4c(Cl)c5c(nc4c3)CCCC5)CC2)cc1,·,·,·,-3.1,3.6,·
CN(C)S(=O)(=O)c1cccc(NC(=O)c2ccc(COc3ccccc3)cc2)c1,10µM*,8.91µM*,25.1µM*,12.6,16.6,?
CCOC(=O)CCNC(=O)Nc1ccc2nc(C)n(Cc3ccc(Cl)cc3)c(=O)c2c1,-23.3%,0.3%,·,-1.0,29.9,-7.3%
CCN1CCN(Cc2ccc(OC(F)(F)F)cc2)CC1,-17.5%,12.9%,9.9%,-1.3,-5.3,-14.1%
Cn1cc([N+](=O)[O-])c(C(=O)Nc2ccc(Br)cn2)n1,11.2µM*,3.3%,14.8%,25.0*,52.2*,14.2%
COc1cc2c(cc1NC(=O)C(C)Sc1cccc[n+]1[O-])oc1ccccc12 (stereo not given),?,?,17.3%,75.5*,79.0*,15.3%
CCOC(=O)c1sc(NC(=O)/C=C/c2ccccc2)nc1C,-17.4%,-0.6%,13.4%,-2.0,2.2,-13.7%
COc1cccc(C(=O)NC2CC3CCCC(C2)N3CC(=O)Nc2ccccc2C(F)(F)F)c1 (stereo not given),6.31µM*,11.2µM*,-21.6%,-2.6,2.5,?
Cc1cc(C(=O)O)ccc1N/C=C1\CCCC(C)C1=O (stereo not given),0.2%,7.94µM*,?,13.4,-3.4,12.6µM*
C#CCOCCOCCOCCNc1nc(N2CCN(C(=O)[C@H]([C@@H](C)O)n3cc(CCCCN)nn3)CC2)nc(N2CCN(C(=O)[C@H](CCCCN)n3cc(CC(C)O)nn3)CC2)n1 (stereo not given in full),4.3%,·,-10.2%,·,·,·
O=c1ccc(S(=O)(=O)N2CCCC2)cn1Cc1ccc(Cl)cc1Cl,6.31µM*,·,?,·,·,·
O=C(NC(=S)Nc1ccc(F)c(Cl)c1)C1CC1,-9.6%,1.4%[46.1 µM],3.5%,27.7*,16.8,?
O=C(NCCc1ccccc1)c1oc2ccccc2c1COc1ccccc1,?,?,17.0%,26.2*,38.7*,8.7%
CN1CCN(c2ccc(S(=O)(=O)N3CCCCC3)cc2NC(=O)COc2ccc([N+](=O)[O-])cc2)CC1,?,6.9%,4.2%,·,·,9.0%
CCOc1cc(N2CCOCC2)c(OCC)cc1NC(=O)C1CC(=O)N(c2ccccc2OCC)C1 (stereo not given),?,·,-17.6%,·,·,·
CCOC(=O)c1cc2c(=O)n3ccccc3nc2n(C(C)C)c1=NC(=O)c1c(-c2c(F)cccc2Cl)noc1C,2µM*,?,-16.0%,-1.4,-15.2,?
COc1cc(NC(=O)CSc2nc(C)c(C)c(C)n2)cc(OC)c1,-22.3%,35.7%[46.1 µM],-10.8%,1.0,-6.8,0.6%
COc1cc(C(=O)OCC(=O)c2cc(C)n(CC3CCCO3)c2C)cc(OC)c1C (stereo not given),?,·,-9.3%,·,·,·
CCOC(=O)C(Cc1ccccc1)NC(=O)CCc1nnc2ccc(N3CCOCC3)nn12 (stereo not given),24.9%,-8.3%[46.1 µM],2.3%,-2.3,3.3,8.6%[46.1 µM]
